This note sets out measurements from PubChem BioAssay.

Test [1] can be described thus: compounds binding Alexa647 anti-His antibody – biochemical, small-molecule microarray, 635 nm fluorescence, artefact control for SMM control protein annotation, primary screen (AID 1128).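 Also: score merges feature fluorescence with signal-to-noise for each printed compound spot.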 As to conditions: higher = more signal.
For test [2], the system named is Human papillomavirus type 1a E7 protein (residues 1-88). As to the kind of experiment: HPV1a E7 small-molecule binders, primary screen, biochemical, small-molecule microarray, residues 1-88, 635 nm (AID 1129). As to conditions: small-molecule microarray binding, fluorescence 635 nm; higher = more signal.
Test [3] concerns the target Focal adhesion kinase 1 (Homo sapiens) (UniProt Q05397). As to the kind of experiment: PTK2 protein binding on printed compound slides – biochemical, small-molecule microarray, 635/667 nm fluorescence, BSA, DTT, primary screen (AID 1130).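 Also: composite of spot emission at 667 nm and signal to noise over triplicate slides.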 The conditions noted are these: 635 nm fluorescence, higher = more signal.
For test [4], the system named is Fibrinogen (Alexa647-labelled). As to the kind of experiment: Alexa647-fibrinogen binding to printed small molecules – biochemical, small-molecule microarray, 635/667 nm fluorescence, artefact control for SMM control-protein annotation, profiling panel (AID 1131).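 Also: z-score merges 667 nm fluorescence with per-spot signal-to-noise over triplicate slides.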 As to conditions: fibrinogen-A647 binding fluorescence, higher = more signal.
For test [5], the target named is Follistatin (Homo sapiens) (UniProt P19883). As to the kind of experiment: FST protein binding to printed compounds – biochemical, small-molecule microarray, 635/667 nm fluorescence, primary screen (AID 1132). As to conditions: 635 nm fluorescence, higher = more signal.
Test [6] deals with Fibroblast growth factor 2 (Homo sapiens) (UniProt P09038). As to the kind of experiment: basic fibroblast growth factor binding to printed compounds – biochemical, small-molecule microarray, 635/667 nm fluorescence, primary screen (AID 1133). As to conditions: FGF2, fluorescence 635/667, higher = more signal.
Test [7] is described as follows: JC-1 mitochondrial potential readout, lung cancer cells – cell-based, A549, JC-1 fluorescence, basal, 24 h, 100 nL, profiling panel (AID 1138).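 Also: A549 lung adenocarcinoma cells under basal conditions with no added stimulus; test concentration not given here.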 The conditions noted are these: higher = more signal.
For another test, the system named is Lefty1. Nature of the test: Lefty1 protein binding to printed compounds – biochemical, small-molecule microarray, 635/667 nm fluorescence, primary screen (AID 1139). The conditions noted are these: fluorescence 635/667, higher = more signal.
Test [8] relates to wheat germ agglutinin (Triticum aestivum), Alexa647-labelled. As to the kind of experiment: Alexa647-WGA lectin binding to printed small molecules – biochemical, small-molecule microarray, 635/667 nm fluorescence, artefact control for SMM control-protein annotation, profiling panel (AID 1140).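 Also: score merges 667 nm feature emission with signal to noise over triplicate slides.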 As to conditions: WGA-A647 binding, 635 nm fluorescence, higher = more signal.
Test [9] concerns the target Luciferin 4-monooxygenase (Photinus pyralis) (UniProt P08659). Nature of the test: inhibition of purified Photinus pyralis luciferase – biochemical, luminescence, purified enzyme, 2006 set, primary screen (AID 1141).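 Also: cell-free assay with purified firefly luciferase at 100 ng per well in PBS; test concentration not given here.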 The conditions noted are these: purified firefly luciferase, SteadyGlo luminescence, 30 min; higher = more signal, called active from +8 up or from −8 down.

In test [10] the test system is Wnt5a (protein binding on small-molecule microarray). As to the kind of experiment: small molecules binding Wnt5a protein – biophysical, small-molecule microarray, 635/667 nm fluorescence, primary screen (AID 1142).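 Also: fluorescence read at 667 nm with signal to noise per printed feature.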 As to conditions: 635 nm fluorescence, higher = more signal.
Test [11] can be described thus: ATP-based viability of Huh7 replicon cells – cell-based, CellTiter-Glo luminescence, basal, 48 h, cytotoxicity control for HCV replication inhibitor project, primary screen (AID 1143).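 Also: Huh7 hepatoma cells carrying a hepatitis C replication reporter with no stimulus; test concentration not given here.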 As to conditions: higher = more signal, called active from +8 up or from −8 down. In general terms: Replicon systems follow genome replication, usually without infectious particles.
A short description of test [12]: Pseudomonas biofilm growth suppression – PAO1 strain, BacTiter-Glo luminescence, LB-PBS, primary screen (AID 1144). The conditions noted are these: P. aeruginosa PAO1 biofilm, 12 h, higher = more signal.
A short description of test [13]: basal CRE-LacZ reporter activity in PC12 – cell-based, unstimulated, primary screen (AID 1145). As to conditions: no forskolin, luminescence, 4.5 h, higher = more signal, called active from +8 up or from −8 down.
A short description of test [14]: forskolin-driven CRE-LacZ activity in PC12 – cell-based, CRE-LacZ reporter, forskolin-stimulated, primary screen (AID 1146).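 Also: PC12 cells with 6xCRE LacZ reporter stimulated by forskolin 10 µM; beta-galactosidase reporter signal reflecting CREB driven transcription.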 The conditions noted are these: luminescence, 4.5 h, higher = more signal, called active from +8 up or from −8 down.
Test [15] addresses Streptavidin (Streptomyces avidinii) (UniProt P22629). As to the kind of experiment: compounds binding control protein streptavidin – biophysical, small-molecule microarray, 635/667 nm fluorescence, artefact control for SMM compound annotation, primary screen (AID 1147).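 Also: signal reflects streptavidin binding to arrayed compounds as a control protein.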 The conditions noted are these: higher = more signal.
Test [16] can be described thus: probe aInhba binding on compound microarray – biochemical, small-molecule microarray, 635/667 nm fluorescence, primary screen (AID 1148).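 Also: score merges 667nm spot fluorescence with signal-to-noise for antibody binding to printed compounds.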 The conditions noted are these: higher = more signal.
The target in test [17] is Torsin-1A (Homo sapiens) (UniProt O14656). As to the kind of experiment: TOR1A wild-type binding on microarray – cell lysate, small-molecule microarray, lysate, 635/667 nm, primary screen (AID 1149). The conditions noted are these: COS7 hTOR1A-WT lysate, 635 nm fluorescence, higher = more signal.
Test [18] has the same target. Nature of the test: torsin A mutant lysate binding on microarrays – cell lysate, small-molecule microarray, COS7 lysate, 635/667 nm fluorescence, primary screen (AID 1150).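 Also: score pools 667 nm emission and signal to noise measuring lysate protein binding.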 The conditions noted are these: COS7 hTOR1A mutant lysate, 635 nm fluorescence, higher = more signal.
The subject of test [19] is Sonic hedgehog protein (Shh). Nature of the test: Sonic hedgehog microarray binding compounds – biochemical, small-molecule microarray, 635/667 nm fluorescence, primary screen (AID 1151).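 Also: Shh protein binding to compounds spotted on small-molecule microarray slides; score combines spot fluorescence intensity with signal-to-noise across triplicate slides.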 As to conditions: 635 nm fluorescence, higher = more signal.

SMILES strings stand for the structures. Several values for one entry are separate records, joined by “and”; a condition that tells them apart may be missing. Identical values can stand only once. Activity calls are given as the source filed them. Unless noted, no rule for the calls is given here.

Sequence of Torsin-1A (Homo sapiens) (O14656 whole entry, looked up): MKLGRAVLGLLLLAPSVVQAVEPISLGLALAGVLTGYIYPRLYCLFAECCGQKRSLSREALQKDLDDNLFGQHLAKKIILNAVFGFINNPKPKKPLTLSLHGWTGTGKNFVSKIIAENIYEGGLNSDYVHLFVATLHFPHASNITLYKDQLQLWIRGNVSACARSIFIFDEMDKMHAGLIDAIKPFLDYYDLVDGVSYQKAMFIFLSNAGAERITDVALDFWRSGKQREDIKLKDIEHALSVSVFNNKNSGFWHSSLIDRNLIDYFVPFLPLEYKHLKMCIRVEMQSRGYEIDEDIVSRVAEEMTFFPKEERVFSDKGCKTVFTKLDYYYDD
Sequence of Luciferin 4-monooxygenase (Photinus pyralis) (P08659 whole entry, looked up): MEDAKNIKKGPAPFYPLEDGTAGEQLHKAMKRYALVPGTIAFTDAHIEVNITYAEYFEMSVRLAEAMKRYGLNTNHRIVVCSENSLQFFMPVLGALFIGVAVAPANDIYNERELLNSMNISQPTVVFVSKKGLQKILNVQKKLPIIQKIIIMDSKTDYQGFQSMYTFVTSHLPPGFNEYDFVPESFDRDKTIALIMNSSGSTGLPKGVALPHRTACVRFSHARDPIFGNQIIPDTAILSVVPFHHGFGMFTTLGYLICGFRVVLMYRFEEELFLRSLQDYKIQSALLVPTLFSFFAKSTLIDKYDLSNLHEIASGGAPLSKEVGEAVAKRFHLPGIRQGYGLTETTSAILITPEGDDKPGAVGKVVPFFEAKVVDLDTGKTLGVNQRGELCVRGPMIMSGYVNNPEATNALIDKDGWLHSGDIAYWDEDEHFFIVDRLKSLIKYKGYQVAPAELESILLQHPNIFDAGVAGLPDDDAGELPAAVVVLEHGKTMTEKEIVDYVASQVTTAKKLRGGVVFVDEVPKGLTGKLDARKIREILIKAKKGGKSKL
Sequence of Fibroblast growth factor 2 (Homo sapiens) (P09038 whole entry, looked up): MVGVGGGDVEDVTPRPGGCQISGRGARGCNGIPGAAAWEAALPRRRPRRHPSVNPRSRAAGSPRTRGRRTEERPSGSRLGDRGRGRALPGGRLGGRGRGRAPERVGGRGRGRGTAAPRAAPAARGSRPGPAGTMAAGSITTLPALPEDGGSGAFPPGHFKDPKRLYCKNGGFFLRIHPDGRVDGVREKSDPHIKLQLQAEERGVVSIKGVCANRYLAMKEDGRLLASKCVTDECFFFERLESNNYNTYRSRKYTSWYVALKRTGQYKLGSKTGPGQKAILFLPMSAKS
Sequence of Focal adhesion kinase 1 (Homo sapiens) (Q05397 whole entry, looked up): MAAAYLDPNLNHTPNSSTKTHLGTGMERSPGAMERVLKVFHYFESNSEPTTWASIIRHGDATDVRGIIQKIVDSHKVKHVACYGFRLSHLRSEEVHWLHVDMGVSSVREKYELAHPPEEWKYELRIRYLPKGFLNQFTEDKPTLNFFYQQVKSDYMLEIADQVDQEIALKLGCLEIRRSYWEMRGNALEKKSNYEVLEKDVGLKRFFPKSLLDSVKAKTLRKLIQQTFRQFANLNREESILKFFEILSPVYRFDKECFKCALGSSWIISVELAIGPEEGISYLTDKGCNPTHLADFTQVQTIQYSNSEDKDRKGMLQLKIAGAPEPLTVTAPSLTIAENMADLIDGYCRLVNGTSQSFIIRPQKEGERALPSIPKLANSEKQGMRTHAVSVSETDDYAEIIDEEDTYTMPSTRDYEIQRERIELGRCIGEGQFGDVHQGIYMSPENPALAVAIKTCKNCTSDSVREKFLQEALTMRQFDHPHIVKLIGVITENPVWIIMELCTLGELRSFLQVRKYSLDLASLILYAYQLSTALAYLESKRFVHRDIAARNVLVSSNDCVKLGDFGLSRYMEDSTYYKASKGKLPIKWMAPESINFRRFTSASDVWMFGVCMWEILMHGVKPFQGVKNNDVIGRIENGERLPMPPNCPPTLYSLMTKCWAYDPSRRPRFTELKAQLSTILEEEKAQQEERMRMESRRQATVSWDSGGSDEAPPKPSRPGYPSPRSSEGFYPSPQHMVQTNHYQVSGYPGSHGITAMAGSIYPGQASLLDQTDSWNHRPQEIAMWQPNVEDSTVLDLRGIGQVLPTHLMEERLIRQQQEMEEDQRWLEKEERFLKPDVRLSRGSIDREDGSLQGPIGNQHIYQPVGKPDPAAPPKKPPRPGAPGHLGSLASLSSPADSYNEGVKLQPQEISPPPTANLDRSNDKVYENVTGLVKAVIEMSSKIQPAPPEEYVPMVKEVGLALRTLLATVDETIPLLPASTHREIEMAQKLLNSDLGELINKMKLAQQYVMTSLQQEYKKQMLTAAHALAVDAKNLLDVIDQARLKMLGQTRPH
Sequence of Follistatin (Homo sapiens) (P19883 whole entry, looked up): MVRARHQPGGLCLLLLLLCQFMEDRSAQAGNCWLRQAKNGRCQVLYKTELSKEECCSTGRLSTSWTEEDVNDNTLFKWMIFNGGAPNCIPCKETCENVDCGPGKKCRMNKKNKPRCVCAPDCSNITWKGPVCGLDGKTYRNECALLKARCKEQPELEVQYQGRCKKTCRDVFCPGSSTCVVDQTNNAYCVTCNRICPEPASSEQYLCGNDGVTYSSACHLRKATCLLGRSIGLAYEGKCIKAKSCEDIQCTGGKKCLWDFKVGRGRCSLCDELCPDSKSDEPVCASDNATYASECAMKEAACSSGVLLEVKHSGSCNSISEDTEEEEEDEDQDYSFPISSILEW
Sequence of Streptavidin (Streptomyces avidinii) (P22629 whole entry, looked up): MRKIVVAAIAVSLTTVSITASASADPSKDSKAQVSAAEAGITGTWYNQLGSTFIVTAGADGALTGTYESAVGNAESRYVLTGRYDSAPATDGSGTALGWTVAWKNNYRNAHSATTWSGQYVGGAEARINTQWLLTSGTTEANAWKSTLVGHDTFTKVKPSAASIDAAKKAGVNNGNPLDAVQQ

For `C[N+](C)(C)CCCCCCNC(=O)[C@H]1C[C@H]2C(=O)N[C@@H](CCCC[N+](C)(C)C)C(=O)N2[C@H]1c1cccc(OCCO)c1`, the composite z-score in test [1] is 1.91 and 1.46; in test [2] it was 0.516 and -0.266; in [3], -0.063 and 0.0884; in test [4], 0.638 and -0.338; in test [5], 1.39 and 1.43; in [6], 1.82 and 1.66. The composite z-score is 1.59 and 0.768 in the test with Lefty1; 0.348 and 0.29 in test [8]; 0.138 and 0.215 in test [10]; -0.621 and 0.0935 in test [15]; 0.298 and 0.135 in test [16]; 0.765 and 1.27 with Torsin-1A (Homo sapiens) [17]. For the same compound, the composite z-score in the test with Torsin-1A (Homo sapiens) [18] was 1.11 and 0.354; in [19] it was 1.98 and 1.79. Further, the z-score in test [7] is 0.357 and -0.307; in test [9], -0.0709 (inactive) and 0.15 (inactive); in [11], -0.153 (inactive) and 0.0096 (inactive); in test [12], -0.454 (inactive) and 0.221 (inactive); in [13], -0.532 (inactive) and -1.09 (inactive); in test [14], 0.323 (inactive) and -0.622 (inactive).

Consider `CO[C@H]1COC(=O)[C@H](C)NC(=O)CC=C[C@@H](C)[C@H](OC)COC(=O)CC=C[C@@H]1C`, for which the composite z-score in test [1] is -0.284; in test [2], -1.4; in test [3], -0.348; in [4], -1.86; in test [5] it was 1.28; in [6] it was 1.71. In addition, the composite z-score with Lefty1 is 1.62; in test [8] it was -0.655; in test [10], 0.155; in [15], 0.14; in test [16], -0.237; with Torsin-1A (Homo sapiens) [17] it was 1.85. Besides, the composite z-score stood at 1.81 in the test with Torsin-1A (Homo sapiens) [18] and 1.62 in test [19]. Moreover, the z-score in [7] was 0.106; in test [9], -0.885 (inactive); in test [11], 0.0447 (inactive); in test [12], -0.506 (inactive); in [13], 1.51 (inactive); in test [14], -0.41 (inactive).

Regarding `Cc1ccc(S(=O)(=O)N[C@H]2COC(=O)[C@@H](Cc3ccccc3)NC(=O)[C@@H](C)COC(=O)CC=C[C@@H]2C)cc1`, the composite z-score is -0.619 and 1.81 in test [1]; -0.95 and -0.164 in test [2]; -0.282 and 0.116 in test [3]; -0.747 and -0.0169 in [4]; 1.18 and 0.825 in test [5]; 0.575 and 0.462 in [6]. Besides, the composite z-score in the test on Lefty1 was 0.678 and 0.882; in test [8], -0.892 and -0.0489; in test [10], 0.089 and 0.0949; in [15] it was -0.236 and -0.154; in test [16], -0.234 and -0.158; with Torsin-1A (Homo sapiens) [17] it was 0.143 and 0.354. The composite z-score with Torsin-1A (Homo sapiens) [18] is 0.254 and 0.289; in [19] it was 1.07 and 1.29. The z-score in test [7] is 0.636 and -1.01; in test [9], -0.287 (inactive) and -0.431 (inactive); in test [11] it was 0.0143 (inactive) and -1.15 (inactive); in [12], -0.166 (inactive) and -1.8 (inactive); in [13], -0.746 (inactive) and 0.834 (inactive); in [14], -0.899 (inactive) and -0.0204 (inactive).
